Consider 17 compounds from ChEMBL document CHEMBL5606458, “ASAP - ZIKV NS2B-NS3 protease fluorescence single point” (2024).

Each structure is given as a SMILES string. Screen size: about 2,700 compounds; about 160 (5.9%) showed an effect of 50% or more. The sample holds strong results, similar compounds and a random draw of the others, so the mix is not that of the screen.

The target in this test is Nonstructural protein 3 (Zika virus) (UniProt A0A024AXB9).
Chain of Nonstructural protein 3 (Zika virus) (A0A024AXB9 as listed by the source): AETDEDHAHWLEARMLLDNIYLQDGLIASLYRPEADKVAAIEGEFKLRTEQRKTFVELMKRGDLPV

With `c1ccc2c([C@H]3CCN(CCC4CCOCC4)C3)c[nH]c2c1`, the inhibition runs as follows: (PRVABC59, Concentration 49.5 uM, Number of replicates 2.0, Standard deviation 1.2406953242285323 %) 12.1%; (PRVABC59, Concentration 99.01 uM, Number of replicates 2.0, Standard deviation 0.23839741086829247 %) 18.5%; (PRVABC59, Concentration 198.0 uM, Number of replicates 2.0, Standard deviation 0.8459297336369422 %) 27.9%.

Take `O=S(=O)(Nc1ccc(Oc2ccccc2Cl)cc1)c1c[nH]c2ccc(Cl)cc12`: the inhibition (PRVABC59, Concentration 49.5 uM, Number of replicates 2.0, Standard deviation 1.8433959322838933 %) came to 11%; the inhibition (PRVABC59, Concentration 99.01 uM, Number of replicates 2.0, Standard deviation 3.1252865977713378 %) turned out to be 14.3%; the inhibition (PRVABC59, Concentration 198.0 uM, Number of replicates 2.0, Standard deviation 3.9544884158217 %) is 39%.

Regarding `O=C1NCc2ccccc2C12CCN(Cc1cc3ccc(F)cc3[nH]1)CC2`, the inhibition (PRVABC59, Concentration 49.5 uM, Number of replicates 2.0, Standard deviation 3.3747851513626115 %) amounted to 6.9%; the inhibition (PRVABC59, Concentration 99.01 uM, Number of replicates 2.0, Standard deviation 2.4802388593809592 %) is 13.2%; the inhibition (PRVABC59, Concentration 198.0 uM, Number of replicates 2.0, Standard deviation 2.1357042200194405 %) amounted to 18.5%.

With `NCc1cccc(NC(=O)[C@@H](NC(=O)OCc2ccccc2)c2ccc(OCc3ccccc3)cc2)c1`, the inhibition runs as follows: (PRVABC59, Concentration 49.5 uM, Number of replicates 2.0, Standard deviation 0.012122107981309298 %) 99.6%; (PRVABC59, Concentration 99.01 uM, Number of replicates 2.0, Standard deviation 0.01616281064174573 %) 99.1%; (PRVABC59, Concentration 198.0 uM, Number of replicates 2.0, Standard deviation 0.06465124256698292 %) 97.8%.

As for `CCCCCC(=O)N[C@H](C(=O)NCc1cccc(CN)c1)c1ccc(OCc2ccccc2)cc1`, the inhibition is -3.7% (PRVABC59, Concentration 49.5 uM, Number of replicates 2.0, Standard deviation 0.8118332703664171 %); 89.7% (PRVABC59, Concentration 99.01 uM, Number of replicates 2.0, Standard deviation 11.543494465765306 %); 99% (PRVABC59, Concentration 198.0 uM, Number of replicates 2.0, Standard deviation 0.4445743989869767 %).

For the compound `NCc1ccc(NC(=O)[C@@H](NC(=O)OCc2ccccc2)c2ccc(OCc3ccccc3)cc2)cc1`, the inhibition (PRVABC59, Concentration 49.5 uM, Number of replicates 2.0, Standard deviation 1.551749181482573 %) was 7.22%; the inhibition (PRVABC59, Concentration 99.01 uM, Number of replicates 2.0, Standard deviation 2.287213711046402 %) was 11.8%; the inhibition (PRVABC59, Concentration 198.0 uM, Number of replicates 2.0, Standard deviation 0.9961100816492645 %) was 23%.

In the case of `NC1(c2cccc(NC(=O)[C@@H](NC(=O)OCc3ccccc3)c3ccc(OCc4ccccc4)cc3)c2)CCC1`, the inhibition stood at 14.2% (PRVABC59, Concentration 49.5 uM, Number of replicates 2.0, Standard deviation 2.468656231060589 %); 30.7% (PRVABC59, Concentration 99.01 uM, Number of replicates 2.0, Standard deviation 1.4495575723595426 %); 82.7% (PRVABC59, Concentration 198.0 uM, Number of replicates 2.0, Standard deviation 0.13484294125181392 %).

As for `CCCCCC(=O)N[C@H](C(=O)NCc1ccc(N)nc1)c1ccc(OCc2ccccc2)cc1`, the inhibition is, setting by setting: (PRVABC59, Concentration 49.5 uM, Number of replicates 2.0, Standard deviation 0.04494641077638166 %) -2.18%; (PRVABC59, Concentration 99.01 uM, Number of replicates 2.0, Standard deviation 0.3023657059020049 %) 1.76%; (PRVABC59, Concentration 198.0 uM, Number of replicates 2.0, Standard deviation 0.018387068425059654 %) -1.18%.

In the case of `CCCCCC(=O)N[C@H](C(=O)N1CCC(CN)CC1)c1ccc(OCc2ccccc2)cc1`, the inhibition is, setting by setting: (PRVABC59, Concentration 49.5 uM, Number of replicates 2.0, Standard deviation 1.1847944417619873 %) 5.06%; (PRVABC59, Concentration 99.01 uM, Number of replicates 2.0, Standard deviation 0.3935504126553241 %) 10.8%; (PRVABC59, Concentration 198.0 uM, Number of replicates 2.0, Standard deviation 0.8347422741682105 %) 26.5%.

In the case of `O=C(Nc1cccc(N2CCNCC2)c1)c1cccc2ncccc12`, the inhibition amounted to 12.8% (PRVABC59, Concentration 49.5 uM, Number of replicates 2.0, Standard deviation 0.4660025311194914 %); 21.1% (PRVABC59, Concentration 99.01 uM, Number of replicates 2.0, Standard deviation 1.8240670503820091 %); 34.4% (PRVABC59, Concentration 198.0 uM, Number of replicates 2.0, Standard deviation 0.426059457023535 %).

Take `CCn1ccnc(N2CC[C@@H](Cc3ccncc3)C2)c1=O`: the inhibition is, setting by setting: (PRVABC59, Concentration 50.0 uM, Number of replicates 2.0, Standard deviation 17.324672814645545 %) 18.6%; (PRVABC59, Concentration 100.0 uM, Number of replicates 2.0, Standard deviation 1.6917913579666908 %) 12.9%; (PRVABC59, Concentration 200.0 uM, Number of replicates 2.0, Standard deviation 5.92774721773736 %) 23.1%.

Consider `CC(C)c1cc(CN2CCC3(CC2)C(=O)NCc2ccccc23)n[nH]1`, for which the inhibition was found to be 1.4% (PRVABC59, Concentration 49.5 uM, Number of replicates 2.0, Standard deviation 2.3847652893231714 %); 2.83% (PRVABC59, Concentration 99.01 uM, Number of replicates 2.0, Standard deviation 4.553677158798315 %); 6.37% (PRVABC59, Concentration 198.0 uM, Number of replicates 2.0, Standard deviation 2.2809894644583135 %).

In the case of `O=S(=O)(c1c[nH]c2ccccc12)N1CCC(c2cnc3ccc[nH]c2-3)CC1`, the inhibition turned out to be 34% (PRVABC59, Concentration 49.5 uM, Number of replicates 2.0, Standard deviation 0.9724228784365659 %); 36.4% (PRVABC59, Concentration 99.01 uM, Number of replicates 2.0, Standard deviation 0.1115050511195736 %); 29% (PRVABC59, Concentration 198.0 uM, Number of replicates 2.0, Standard deviation 2.3986425606638684 %).

As to `CCn1ccnc(N2CC[C@H](c3ccc(OC)nc3)C2)c1=O`, the inhibition (PRVABC59, Concentration 50.0 uM, Number of replicates 2.0, Standard deviation 2.450630192539874 %) was 10.5%; the inhibition (PRVABC59, Concentration 100.0 uM, Number of replicates 2.0, Standard deviation 0.40502109894604904 %) came to 17.9%; the inhibition (PRVABC59, Concentration 200.0 uM, Number of replicates 2.0, Standard deviation 0.08715563662307181 %) is 30.5%.

For the compound `CN(CCS(N)(=O)=O)C(=O)c1cc(Cl)ccc1NS(=O)(=O)c1ccc(Oc2ccccc2Cl)cc1`, the inhibition turned out to be 8.99% (PRVABC59, Concentration 49.5 uM, Number of replicates 2.0, Standard deviation 4.192376018410405 %); 17.3% (PRVABC59, Concentration 99.01 uM, Number of replicates 2.0, Standard deviation 3.3291863073712813 %); 72.5% (PRVABC59, Concentration 198.0 uM, Number of replicates 2.0, Standard deviation 0.7795966632269805 %).

Take `CCCN(C)C(=O)c1cc(Cl)ccc1NS(=O)(=O)c1ccc(Oc2ccccc2Cl)cc1`: the inhibition is 30.1% (PRVABC59, Concentration 49.5 uM, Number of replicates 2.0, Standard deviation 1.6827651888895978 %); 42.7% (PRVABC59, Concentration 99.01 uM, Number of replicates 2.0, Standard deviation 1.553741884480168 %); 51.4% (PRVABC59, Concentration 198.0 uM, Number of replicates 2.0, Standard deviation 1.4828704414225533 %).

For `CCCCCNC(=O)c1cc(Cl)ccc1NS(=O)(=O)c1ccc(Oc2ccccc2Cl)cc1`, the inhibition came to 30.5% (PRVABC59, Concentration 49.5 uM, Number of replicates 2.0, Standard deviation 0.82866638448688 %) and 14.2% (PRVABC59, Concentration 99.01 uM, Number of replicates 2.0, Standard deviation 0.1903473061675686 %).
